Data from PubChem BioAssay (NCI).
The panel holds about 83,000 compounds, 20% with a hit somewhere; the sample as a whole holds those more often.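 For each line, cells grew in 96-well plates with the test compound present at a single concentration for 48 hours.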 Values without a mark were called inactive. Calls of active or inactive are those of the source. Rule for the calls: active = growth percent below 10; inactive = the rest.

Assays:
Test in all cases: NCI-60 one-dose screen, 48 h (100 = growth as untreated, 0 = no growth, -100 = all killed)
Settings in all cases: 10 µM
[1] = test system: DU-145 prostate
[2] = test system: K-562 leukemia
[3] = test system: MALME-3M melanoma
[4] = test system: MDA-MB-231 breast
[5] = test system: RXF 393 renal
[6] = test system: SF-268 CNS
[7] = test system: SF-295 CNS
[8] = test system: SF-539 CNS
[9] = test system: UACC-257 melanoma
[10] = test system: HCT-15 colon
[11] = test system: HT29 colon
[12] = test system: SNB-75 CNS
[13] = test system: SNB-19 CNS
[14] = test system: U251 CNS
[15] = test system: PC-3 prostate
[16] = test system: SK-MEL-5 melanoma
[17] = test system: UACC-62 melanoma
[18] = test system: LOX IMVI melanoma
[19] = test system: SK-MEL-28 melanoma
[20] = test system: M14 melanoma

Row | SMILES | growth [1] [%] | growth [2] | growth [3] [%] | growth [4] [%] | growth [5] | growth [6] [%] | growth [7] [%] | growth [8] | growth [9] [%] | growth [10] [%] | growth [11] [%] | growth [12] [%] | growth [13] [%] | growth [14] [%] | growth [15] [%] | growth [16] [%] | growth [17] [%] | growth [18] | growth [19] [%] | growth [20] [%]
1 | Nc1cc(Br)c(-c2nn3c(CCC(=O)c4nc5ccccc5[nH]4)nnc3s2)c(Br)c1 | 102 | 7.05% (active) | 95.8 | 99 | 109% | 99.7 | 108 | 83.4% | 116 | 124 | 78.7 | 92.6 | 104 | 97.5 | 87.1 | 91.6 | 101 | 93.4% | 111 | 
2 | COc1ccc(-c2nn(-c3cccc(Cl)c3)cc2-c2cc(-c3ccccc3)nc(N)n2)cc1 | 95.1 | -3.82% (active) | 52.1 | 35.1 | 56.2% | 65.7 | 55 | 89% | 81.1 | 44.5 |  | 89.9 | 75.2 |  | 40 | 73.3 | 74.3 | -84.1% (active) | 83.8 | 52.6
3 | COC(=O)C1(O)NC(=C(C#N)C#N)C(C#N)=C1C(=O)c1ccc(OC)c(OC)c1 (configuration not stated) | 111 | 100% | 103 | 119 | 100% | 98.5 | 105 | 104% | 81.7 | 105 | 99.6 | 94.5 | 97.1 | 92.5 | 76.9 | 101 | 99.3 | 99.4% | 120 | 
4 | COc1ccc(-c2nn(-c3cccc(Cl)c3)cc2-c2nc(N)[nH]c(=O)c2C#N)cc1 | 102 | 28.3% | 37.4 | 62.9 | 63.4% | 68.8 | 38.6 | 75.6% | 94 | 65.4 |  | 68.9 | 60.3 |  | 75.5 | 67.6 | 58.8 | 63% | 90.4 | 55.8
5 | COc1ccc(-c2nnc(SCC(=O)Nc3ccc(C(=O)/C=C/c4ccccc4)cc3)n2-c2ccccc2)cc1OC | 50.4 | 37.2% | 36.4 | 73.4 | 72.4% | 84.8 | 106 | 0.289% (active) | 72.4 | 86.5 | 60.3 | 84.2 | 83.3 | 79.5 | 69.5 | 83.1 | 81.1 | 32.5% | 89.3 | 
6 | NC(CSC(c1ccccc1)(c1ccccc1)c1cccc2ccccc12)C(=O)O (configuration not stated) | 106 | 103% | 112 | 96.1 | 94.2% | 85 | 91.1 | 94.5% | 103 | 102 | 113 | 87.6 | 84.9 |  | 84.3 | 82.6 | 90.4 | 96.9% | 93.7 | 
7 | CS(=O)(=O)c1nccc(-c2c(-c3cccc(O)c3)nc3sccn23)n1 | 90.9 | 101% | 94.7 | 74.4 | 85% | 98.5 | 103 | 92.4% | 92.9 | 101 | 91.7 | 70.4 | 103 | 91.9 | 96.8 | 86 | 85.9 | 91.5% | 94 | 
8 | CC(C)(C)c1ccc(S(=O)(=O)N[C@H]2CC[C@H]3[C@@H]4CCc5cc(OS(=O)(=O)O)ccc5[C@H]4CC[C@]23C)cc1 | 63.3 | 22% | 41.8 | 26.4 | 9.08% (active) | 51.2 | 44.7 | 82.4% | 68.2 | 35.4 |  | 61.6 | 92.3 |  | 27.5 | 52.5 | 62 |  | 77.5 | 54.2
